{"source": "PubChem BioAssay AID652104", "about": "(National Center for Advancing Translational Sciences (NCATS), 2013)", "note": "Out of some 410,000 compounds screened, about 7,200 (1.8%) were called active. Inconclusive results (about 7%) are left out. The list comes from a sample in which actives are over-represented; it also holds similar structures and randomly drawn compounds. A number with no mark means an inactive call. The call rests on the fitted dose curve; in most records, active means well fitted activation curve with a large enough effect; inconclusive means small, poorly fitted or top-dose-only effect, or another doubt; inactive means no such curve, though single readings can be large or run the other way. Potency means the concentration at half of the fitted maximal effect."}
{"test": "qHTS of TDP-43 Inhibitors; further: nearly all actives have a fitted effect of over 50% in size; on growth rescue (activation): % of control where 0% means no effect", "settings": "TDP-43 expressing yeast growth rescue, BacTiter-Glo, 24 h; series mostly up to 46.1 µM; growth rescue (activation): at the top concentration", "method_in_brief": "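Cell-based yeast growth screen: TDP-43 expression induced in galactose, inoculum OD600=0.02 after raffinose pregrowth to mid-log. Read-out BacTiter-Glo luminescence at 24 hr, 30 deg C; inhibition of toxicity seen as signal increase.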"}
{"smiles": "Cn1nnnc1SCCCNCc1cccc(OCc2ccc(Cl)cc2)c1", "growth rescue (activation)": "5.55%"}
{"smiles": "COc1ccc(OC)c(C(=O)c2ccc(C(=O)N3CCN(Cc4csc(C)n4)CC3)cc2)c1", "growth rescue (activation)": "-12.4%"}
{"smiles": "COc1ccccc1N1CCN(c2ncnc3onc(-c4ccc(F)cc4)c23)CC1", "Potency": "15.8 µM (active)"}
{"smiles": "C=CCOc1ccc(/C=N/NC(=O)C(C)Sc2ccccn2)cc1OCC", "note": "(stereo not drawn)", "growth rescue (activation)": "15.6%"}
{"smiles": "Cc1ccc(CSc2oc(-c3cccs3)nc2S(=O)(=O)c2ccc(C)cc2)cc1", "growth rescue (activation)": "-1.5%"}
{"smiles": "COc1ccc(N2CCN(S(=O)(=O)CCNC(=O)C(c3ccccc3)c3ccccc3)CC2)cc1", "growth rescue (activation)": "17.7%"}
{"smiles": "Nc1cccc(-c2cncc(N3CCN(Cc4ccccn4)CC3)n2)c1", "growth rescue (activation)": "-0.5%"}
{"smiles": "Oc1ccc(-c2cccc(-c3ccc(O)cc3)c2)cc1", "Potency": "6.31 µM (active)"}
{"smiles": "CC1CCCN(c2nc3c(S(=O)(=O)c4ccc(C(C)C)cc4)nnn3c3ccsc23)C1", "note": "(stereo not drawn)", "growth rescue (activation)": "6.67%"}
{"smiles": "COc1cccc(C(=O)NCc2ccc3c(c2)CCN3C(=O)c2ccncc2)c1", "growth rescue (activation)": "28.9%"}
{"smiles": "O=C(CSc1nnc(-c2cccs2)n1Cc1ccccc1)N1CCc2ccccc2C1", "growth rescue (activation)": "-18.3%"}
{"smiles": "COc1ccccc1CN1CCC(CNC(=O)c2cnn(-c3ccccc3Cl)c2C2CCN(C(=O)OC(C)(C)C)CC2)CC1", "growth rescue (activation)": "23.3%"}
{"smiles": "Cc1ccc(-c2nnc(Nc3cccc(Br)c3)c3ccccc23)cc1S(=O)(=O)NCC1CCCO1", "note": "(stereo not drawn)", "growth rescue (activation)": "0%"}
{"smiles": "O=c1onc(-c2cccs2)n1Cc1ccccc1", "Potency": "12.6 µM (active)"}
{"smiles": "CCOC(=O)c1c(NC(=O)COc2cc(C)ccc2C(C)C)sc(C)c1C", "growth rescue (activation)": "8.05%"}
{"smiles": "COc1ccc(Cn2c(C(=O)O)c(CNCc3cccc(OC)c3)c3ccc(C)cc32)cc1", "growth rescue (activation)": "5.91%"}
{"smiles": "CCn1cc(C(=O)NCc2ccc(C)cc2)c(=O)c2cc(S(=O)(=O)N3CCc4ccccc4C3)ccc21", "growth rescue (activation)": "-4%"}
{"smiles": "CCOc1cccc(NC(=O)c2ccc(F)c(S(=O)(=O)N(CC)c3cccc(C)c3)c2)c1", "growth rescue (activation)": "10.1%"}
{"smiles": "O=C(CSc1ccccc1)Nc1cccc(S(=O)(=O)N2CCOCC2)c1", "growth rescue (activation)": "10.9%"}
{"smiles": "COc1ccc(CN2CC(C(=O)NC3CCCCC3)CC2=O)cc1", "note": "(stereo not drawn)", "growth rescue (activation)": "14.9%"}
{"smiles": "CCOC(=O)Cc1csc(SCC(=O)NC(C)C23CC4CC(CC(C4)C2)C3)n1", "note": "(stereo not drawn)", "Potency": "22.4 µM (active)"}
{"smiles": "CCN(CC)CCNc1ncnc2c1cnn2-c1cc(Cl)ccc1C", "growth rescue (activation)": "-4.42%"}
{"smiles": "CCc1nnc(SCC(=O)Nc2cc(OC)ccc2OC)nc1CC", "growth rescue (activation)": "31%"}
{"smiles": "O=C(CN1C(=O)CCn2nc(-c3ccccc3)cc21)NCc1ccccc1", "growth rescue (activation)": "18.2% [at 9.22 µM]"}
{"smiles": "COc1ccc(CNC(=O)c2ccc3c(O)c(S(=O)(=O)c4ccccc4)c(=O)[nH]c3c2)cc1", "growth rescue (activation)": "6.56%"}
{"smiles": "Cc1ccc(NC(=O)CSc2nc3c([nH]c4ccccc43)c(=O)n2-c2ccccc2)c(C)c1", "growth rescue (activation)": "5.4%"}
{"smiles": "CCOC(=O)c1ccc(N2C(=O)CC(Sc3nc(O)c(CC)c(=O)[nH]3)C2=O)cc1", "note": "(stereo not drawn)", "growth rescue (activation)": "8.69%"}
{"smiles": "CCC(=O)N1c2ccccc2CC1C(=O)N1CCN(c2cccc(OC)c2)CC1", "note": "(stereo not drawn)", "growth rescue (activation)": "0%"}
